Assay results reported in ChEMBL document CHEMBL3988442, “University of Dundee, Small-Polar-MMV Screening Library” (2021).
For some of these results: Results with a measured potency or affinity are listed apart.

Key:
Parameters in all cases: scale not given: direction of the effect not stated beside the values
[1] = biological target: Protein translocase subunit SecA (Escherichia coli (strain K12)) (UniProt P10408); experiment: Assay to Identify E. coli SecA ATPase Inhibitors; type: functional; conditions: 30 µM
[2] = biological target: T1, Ubiquitin-activating enzyme e1, putative (Leishmania donovani (strain BPK282A1)) (UniProt E9BSI1); experiment: Leishmania donovani Ubiquitin Activating Enzyme (LdE1); type: functional; conditions: 30 µM
T1 sequence (whole entry): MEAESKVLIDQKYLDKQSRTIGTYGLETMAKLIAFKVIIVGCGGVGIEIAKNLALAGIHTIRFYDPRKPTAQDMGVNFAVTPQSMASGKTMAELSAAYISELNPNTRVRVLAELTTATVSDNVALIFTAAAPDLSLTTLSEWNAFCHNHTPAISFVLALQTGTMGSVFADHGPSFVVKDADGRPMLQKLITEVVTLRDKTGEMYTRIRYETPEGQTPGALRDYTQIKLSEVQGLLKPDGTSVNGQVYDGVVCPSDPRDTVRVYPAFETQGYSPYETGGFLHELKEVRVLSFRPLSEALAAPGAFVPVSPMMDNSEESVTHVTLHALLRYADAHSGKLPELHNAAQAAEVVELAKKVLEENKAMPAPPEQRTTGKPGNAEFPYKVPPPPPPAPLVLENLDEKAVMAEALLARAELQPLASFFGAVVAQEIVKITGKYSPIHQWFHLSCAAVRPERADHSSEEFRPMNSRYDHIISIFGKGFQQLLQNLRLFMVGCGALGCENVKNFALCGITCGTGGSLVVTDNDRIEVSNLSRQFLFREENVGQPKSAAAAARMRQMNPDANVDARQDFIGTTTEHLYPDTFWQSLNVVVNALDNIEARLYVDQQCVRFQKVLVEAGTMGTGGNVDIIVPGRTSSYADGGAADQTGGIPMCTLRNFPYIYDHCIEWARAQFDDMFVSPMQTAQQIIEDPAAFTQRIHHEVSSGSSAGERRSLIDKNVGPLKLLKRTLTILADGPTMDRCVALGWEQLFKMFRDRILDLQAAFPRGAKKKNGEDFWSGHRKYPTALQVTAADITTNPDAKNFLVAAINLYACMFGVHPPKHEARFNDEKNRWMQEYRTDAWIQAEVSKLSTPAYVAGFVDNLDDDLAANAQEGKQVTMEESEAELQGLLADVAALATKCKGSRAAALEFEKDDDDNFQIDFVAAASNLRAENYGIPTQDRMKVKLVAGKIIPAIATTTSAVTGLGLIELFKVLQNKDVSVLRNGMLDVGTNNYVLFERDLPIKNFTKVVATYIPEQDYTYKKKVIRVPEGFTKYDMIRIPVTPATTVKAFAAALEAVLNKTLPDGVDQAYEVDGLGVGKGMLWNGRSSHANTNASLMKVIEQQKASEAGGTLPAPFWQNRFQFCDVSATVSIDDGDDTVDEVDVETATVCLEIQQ

[3] = biological target: Sialic acid-binding Ig-like lectin 9 (Homo sapiens) (UniProt Q9Y336); experiment: Hs-Siglec9 ALPHAscreen SOP 20170721; conditions: 10 µM
[4] = tested on: Trypanosoma cruzi; experiment: Trypanosoma cruzi phosphomannomutase and mannose-1-phosphate guanylyltransferase assay; type: functional; conditions: 10 µM
[5] = biological target: T2, Arginase-2, mitochondrial (Homo sapiens) (UniProt P78540); experiment: in vitro enzyme assay to detect the production of urea directly proportional to the activity of Arginase II; type: functional; conditions: 33.3 µM; also: in the data most compounds retested in dose-response had high values
T2 sequence (whole entry): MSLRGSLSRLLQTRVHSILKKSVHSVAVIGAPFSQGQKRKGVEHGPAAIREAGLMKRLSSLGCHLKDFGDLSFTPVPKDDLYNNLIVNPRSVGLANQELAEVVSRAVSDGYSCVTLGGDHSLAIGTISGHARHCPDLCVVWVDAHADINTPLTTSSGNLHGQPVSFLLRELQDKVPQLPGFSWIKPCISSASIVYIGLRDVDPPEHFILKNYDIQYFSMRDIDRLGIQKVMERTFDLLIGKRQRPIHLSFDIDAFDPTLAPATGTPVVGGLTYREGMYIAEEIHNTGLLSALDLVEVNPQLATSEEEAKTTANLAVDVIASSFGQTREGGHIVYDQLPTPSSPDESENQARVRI

[6] = biological target: T3, Proteasome subunit beta (Trypanosoma cruzi) (UniProt O96673); experiment: Trypanosoma cruzi proteasome chymotrypsin-like activity (TcProtChymo) assay.; also: in the data most compounds retested in dose-response had high values; type: functional; conditions: 9.37 µM
T3 sequence (whole entry): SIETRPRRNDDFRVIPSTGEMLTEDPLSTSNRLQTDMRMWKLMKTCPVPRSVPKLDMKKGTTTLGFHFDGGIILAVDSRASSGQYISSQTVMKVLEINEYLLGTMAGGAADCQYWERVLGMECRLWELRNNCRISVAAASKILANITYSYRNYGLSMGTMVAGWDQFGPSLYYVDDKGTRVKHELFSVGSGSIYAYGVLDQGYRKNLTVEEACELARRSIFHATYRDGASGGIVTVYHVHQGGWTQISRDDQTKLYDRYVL

[7] = organism: Homo sapiens; experiment: To identify inhibition of the IFN signalling (Jak-Stat) pathway via expression of an eGFP reporter gene under the control of an IFN-stimulated response element (ISRE) containing MxA promoter.; type: functional; conditions: 30 µM
[8] = biological target: T4, Tyrosyl-tRNA synthetase, putative (Trypanosoma cruzi (strain CL Brener)) (UniProt Q4DSP6); experiment: Trypanosoma cruzi tyrosyl tRNA synthetase (TcYRS) _High Tyrosine SOP; type: functional; conditions: 30 µM; also: in the data most compounds retested in dose-response had high values
T4 sequence (whole entry): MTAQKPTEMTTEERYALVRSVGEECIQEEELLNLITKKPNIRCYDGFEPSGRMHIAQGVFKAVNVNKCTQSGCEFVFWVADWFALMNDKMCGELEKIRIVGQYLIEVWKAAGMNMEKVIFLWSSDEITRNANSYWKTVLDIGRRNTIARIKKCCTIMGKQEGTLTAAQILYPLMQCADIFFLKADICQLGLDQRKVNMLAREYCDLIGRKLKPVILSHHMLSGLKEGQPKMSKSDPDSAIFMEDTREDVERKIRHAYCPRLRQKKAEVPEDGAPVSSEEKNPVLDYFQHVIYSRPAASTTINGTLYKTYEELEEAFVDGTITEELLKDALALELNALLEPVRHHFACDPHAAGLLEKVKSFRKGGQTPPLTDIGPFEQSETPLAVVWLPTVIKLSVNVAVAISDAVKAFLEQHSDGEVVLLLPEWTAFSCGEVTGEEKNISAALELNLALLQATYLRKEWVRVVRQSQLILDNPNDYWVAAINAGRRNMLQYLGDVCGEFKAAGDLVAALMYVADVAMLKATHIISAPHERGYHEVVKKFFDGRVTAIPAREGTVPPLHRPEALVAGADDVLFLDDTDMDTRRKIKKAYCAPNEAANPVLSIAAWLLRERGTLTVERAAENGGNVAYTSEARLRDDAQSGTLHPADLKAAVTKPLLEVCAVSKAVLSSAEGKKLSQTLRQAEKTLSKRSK

[9] = biological target: T4, Tyrosyl-tRNA synthetase, putative (Trypanosoma cruzi (strain CL Brener)); experiment: Trypanosoma cruzi tyrosyl tRNA synthetase (TcYRS) SOP; type: functional; conditions: 30 µM
[10] = biological target: Chromo domain-containing protein 1 (Saccharomyces cerevisiae (strain ATCC 204508 / S288c) (Baker's yeast)) (UniProt P32657); experiment: ScCHD-1 Enzyme Inhibition Assay; type: functional; conditions: 30 µM; also: in the data most compounds retested in dose-response had high values
Chromo domain-containing protein 1 (Saccharomyces cerevisiae (strain ATCC 204508 / S288c) (Baker's yeast)), sequence (P32657 whole entry, the tested form may be a part): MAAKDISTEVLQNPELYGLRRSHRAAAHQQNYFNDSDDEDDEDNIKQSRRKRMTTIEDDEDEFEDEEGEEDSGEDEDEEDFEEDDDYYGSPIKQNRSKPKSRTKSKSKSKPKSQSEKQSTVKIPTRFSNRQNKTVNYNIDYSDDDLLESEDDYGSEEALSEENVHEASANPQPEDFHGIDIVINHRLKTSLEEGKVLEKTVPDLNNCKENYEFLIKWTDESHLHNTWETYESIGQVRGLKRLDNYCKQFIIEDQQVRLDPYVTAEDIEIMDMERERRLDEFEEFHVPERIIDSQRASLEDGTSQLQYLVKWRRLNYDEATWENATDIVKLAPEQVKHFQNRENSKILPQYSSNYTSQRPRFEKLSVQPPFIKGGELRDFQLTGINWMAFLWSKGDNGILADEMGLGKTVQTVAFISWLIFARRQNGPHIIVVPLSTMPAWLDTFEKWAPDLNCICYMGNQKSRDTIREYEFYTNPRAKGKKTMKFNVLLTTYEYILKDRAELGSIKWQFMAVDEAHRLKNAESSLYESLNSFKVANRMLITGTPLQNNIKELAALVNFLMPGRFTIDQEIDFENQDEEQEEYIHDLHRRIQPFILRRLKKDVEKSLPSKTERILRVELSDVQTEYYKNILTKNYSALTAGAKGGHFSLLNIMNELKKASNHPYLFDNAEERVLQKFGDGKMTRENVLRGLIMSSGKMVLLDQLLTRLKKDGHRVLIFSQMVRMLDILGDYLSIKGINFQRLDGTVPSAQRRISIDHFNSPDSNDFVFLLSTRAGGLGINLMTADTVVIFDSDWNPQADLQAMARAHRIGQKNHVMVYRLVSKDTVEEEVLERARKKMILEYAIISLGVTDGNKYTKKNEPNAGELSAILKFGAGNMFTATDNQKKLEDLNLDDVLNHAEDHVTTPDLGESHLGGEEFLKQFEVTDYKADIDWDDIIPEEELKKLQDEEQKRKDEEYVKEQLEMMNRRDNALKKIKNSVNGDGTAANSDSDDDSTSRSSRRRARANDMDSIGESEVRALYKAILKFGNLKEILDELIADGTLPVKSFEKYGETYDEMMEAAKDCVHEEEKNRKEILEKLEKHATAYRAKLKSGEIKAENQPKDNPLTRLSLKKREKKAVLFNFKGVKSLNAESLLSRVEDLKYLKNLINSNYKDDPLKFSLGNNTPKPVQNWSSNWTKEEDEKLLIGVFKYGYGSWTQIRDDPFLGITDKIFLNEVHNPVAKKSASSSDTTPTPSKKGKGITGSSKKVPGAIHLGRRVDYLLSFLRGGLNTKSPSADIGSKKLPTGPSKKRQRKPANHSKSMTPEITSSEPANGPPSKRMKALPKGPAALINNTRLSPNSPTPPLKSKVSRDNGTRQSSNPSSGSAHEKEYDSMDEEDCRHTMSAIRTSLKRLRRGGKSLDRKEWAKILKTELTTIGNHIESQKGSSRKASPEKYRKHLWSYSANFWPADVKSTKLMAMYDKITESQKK

Protein translocase subunit SecA (Escherichia coli (strain K12)), sequence (P10408 whole entry): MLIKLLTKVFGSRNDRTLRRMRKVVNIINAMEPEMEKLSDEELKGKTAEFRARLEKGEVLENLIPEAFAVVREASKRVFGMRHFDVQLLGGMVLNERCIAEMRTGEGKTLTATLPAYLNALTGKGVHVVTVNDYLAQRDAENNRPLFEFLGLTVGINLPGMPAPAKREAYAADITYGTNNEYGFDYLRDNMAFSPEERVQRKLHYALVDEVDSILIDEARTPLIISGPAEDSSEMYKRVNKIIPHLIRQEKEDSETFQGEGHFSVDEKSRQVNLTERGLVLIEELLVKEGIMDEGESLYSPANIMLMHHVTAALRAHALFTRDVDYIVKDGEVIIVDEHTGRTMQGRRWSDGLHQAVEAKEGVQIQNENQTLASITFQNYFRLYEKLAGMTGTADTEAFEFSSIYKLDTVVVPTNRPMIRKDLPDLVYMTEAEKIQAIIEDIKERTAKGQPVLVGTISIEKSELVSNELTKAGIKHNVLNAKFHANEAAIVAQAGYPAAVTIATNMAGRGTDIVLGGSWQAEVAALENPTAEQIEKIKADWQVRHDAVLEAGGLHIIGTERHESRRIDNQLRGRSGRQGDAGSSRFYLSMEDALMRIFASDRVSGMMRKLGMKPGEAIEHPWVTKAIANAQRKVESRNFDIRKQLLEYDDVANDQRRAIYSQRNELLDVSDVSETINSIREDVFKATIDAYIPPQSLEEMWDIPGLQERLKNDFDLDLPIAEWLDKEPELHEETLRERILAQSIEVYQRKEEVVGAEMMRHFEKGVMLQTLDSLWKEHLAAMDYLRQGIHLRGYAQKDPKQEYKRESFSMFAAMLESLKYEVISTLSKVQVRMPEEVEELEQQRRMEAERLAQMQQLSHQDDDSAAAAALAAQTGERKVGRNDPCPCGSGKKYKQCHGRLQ
Sialic acid-binding Ig-like lectin 9 (Homo sapiens), sequence (Q9Y336 whole entry): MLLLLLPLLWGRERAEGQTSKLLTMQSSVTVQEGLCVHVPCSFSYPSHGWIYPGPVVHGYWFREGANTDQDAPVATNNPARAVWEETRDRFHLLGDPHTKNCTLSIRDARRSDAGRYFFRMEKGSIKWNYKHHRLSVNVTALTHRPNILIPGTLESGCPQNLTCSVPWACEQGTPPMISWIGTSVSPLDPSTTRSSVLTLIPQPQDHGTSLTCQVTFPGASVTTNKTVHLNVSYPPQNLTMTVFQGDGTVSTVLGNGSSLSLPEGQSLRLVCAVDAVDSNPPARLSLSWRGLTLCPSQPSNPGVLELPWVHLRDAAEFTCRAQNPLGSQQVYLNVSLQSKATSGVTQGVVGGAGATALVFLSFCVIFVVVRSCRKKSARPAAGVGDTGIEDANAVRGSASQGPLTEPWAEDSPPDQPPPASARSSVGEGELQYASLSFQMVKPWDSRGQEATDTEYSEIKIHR

## CCCn1nc2c(cc1=O)CN(CC(=O)Nc1nnc(C)s1)CC2
[1]
  Percent Effect: -7.9%
[2]
  Percent Effect: 13%
[3]
  Percent Effect: 10.3%
[4]
  Percent Effect: -3.92%
[5]
  Percent Effect: 3.07%
[6]
  Percent Effect: 11.8%
[7]
  Percent Effect: 1.49%
[8]
  Percent Effect: 2.94%
[9]
  Percent Effect: 9.41%
[10]
  Percent Effect: -8.62%

## CC(=O)N1[C@H](CN(C)C)C[C@@H]2CN(C(=O)c3cccc(F)c3)CC[C@@H]21
[1]
  Percent Effect: -6.12%
[2]
  Percent Effect: 9.09%
[3]
  Percent Effect: -5.21%
[4]
  Percent Effect: -3.19%
[5]
  Percent Effect: -12.8%
[6]
  Percent Effect: 14.2%
[7]
  Percent Effect: 14.5%
[8]
  Percent Effect: 3.87%
[9]
  Percent Effect: 0%
[10]
  Percent Effect: -5.63%

## CC(C)c1ncc(S(C)(=O)=O)c(C2CCCNC2)n1 (stereo not given)
[1]
  Percent Effect: -5.26%
[2]
  Percent Effect: 10.8%
[3]
  Percent Effect: 16.7%
[4]
  Percent Effect: 6.11%
[5]
  Percent Effect: 14.3%
[6]
  Percent Effect: 3.94%
[7]
  Percent Effect: -1.56%
[8]
  Percent Effect: 6.92%
[9]
  Percent Effect: 17.1%
[10]
  Percent Effect: -3.61%

## CC(C)NC(=O)C1CN(C(=O)c2ccco2)CC12CCOCC2 (stereo not given)
[1]
  Percent Effect: -1.7%
[2]
  Percent Effect: 9.09%
[3]
  Percent Effect: -6.62%
[4]
  Percent Effect: 3.41%
[5]
  Percent Effect: 3.24%
[6]
  Percent Effect: 10.2%
[7]
  Percent Effect: -3.41%
[8]
  Percent Effect: 8.95%
[9]
  Percent Effect: 12.8%
[10]
  Percent Effect: -4.15%

## CCn1c(CN2CCCC2)nnc1C1CCN(Cc2ccc(C)o2)CC1
[1]
  Percent Effect: -1.86%
[2]
  Percent Effect: 0%
[3]
  Percent Effect: 4.03%
[4]
  Percent Effect: 6.89%
[5]
  Percent Effect: 13.6%
[6]
  Percent Effect: 13.9%
[7]
  Percent Effect: 2.8%
[8]
  Percent Effect: 6.92%
[9]
  Percent Effect: 19.5%
[10]
  Percent Effect: -6.17%

## COCC(=O)N1CCC2(CC1)CCN(Cc1ccccn1)C2=O
[1]
  Percent Effect: -4.26%
[2]
  Percent Effect: -3.9%
[3]
  Percent Effect: -5.87%
[4]
  Percent Effect: -2.24%
[5]
  Percent Effect: -3.64%
[6]
  Percent Effect: 1.5%
[7]
  Percent Effect: -7.24%
[8]
  Percent Effect: -2.63%
[9]
  Percent Effect: -5.13%
[10]
  Percent Effect: 0.829%

## Cc1cc(N2CCC(Cc3ccccc3)CC2)nc(-c2ccncc2)n1
[1]
  Percent Effect: -1.61%
[2]
  Percent Effect: -15.6%
[3]
  Percent Effect: 11%
[4]
  Percent Effect: 14.4%
[5]
  Percent Effect: -6.76%
[6]
  Percent Effect: -5.44%
[7]
  Percent Effect: -2.83%
[8]
  Percent Effect: 18.6%
[9]
  Percent Effect: 7.06%
[10]
  Percent Effect: 4.27%

## Cc1cccn2cc(CC(=O)N3CCCC(n4cncn4)C3)nc12 (stereo not given)
[1]
  Percent Effect: -0.27%
[2]
  Percent Effect: 17.9%
[3]
  Percent Effect: -8.4%
[4]
  Percent Effect: 6.1%
[5]
  Percent Effect: 5.74%
[6]
  Percent Effect: 15.6%
[7]
  Percent Effect: 17.2%
[8]
  Percent Effect: 3.35%
[9]
  Percent Effect: 22.9%
[10]
  Percent Effect: -6%

## O=C(c1ccco1)N1C[C@H]2CCCN(Cc3cccs3)[C@H]2C1
[1]
  Percent Effect: -3.68%
[2]
  Percent Effect: 14.3%
[3]
  Percent Effect: -9.29%
[4]
  Percent Effect: -4.58%
[5]
  Percent Effect: -2.02%
[6]
  Percent Effect: 15.1%
[7]
  Percent Effect: 28.2%
[8]
  Percent Effect: 3.68%
[9]
  Percent Effect: 7.69%
[10]
  Percent Effect: -4.26%

## CCc1cnc(CN2CCC(N(C)Cc3noc(C4CC4)n3)C2)o1 (stereo not given)
[1]
  Percent Effect: -3.48%
[2]
  Percent Effect: 0%
[3]
  Percent Effect: -1.21%
[4]
  Percent Effect: -2.24%
[5]
  Percent Effect: 4.3%
[6]
  Percent Effect: 0.175%
[7]
  Percent Effect: 5.76%
[8]
  Percent Effect: 0.98%
[9]
  Percent Effect: -2.35%
[10]
  Percent Effect: 0.446%

## COc1ncccc1CNC(=O)NCCNC(=O)c1ccco1
[1]
  Percent Effect: -2.62%
[2]
  Percent Effect: 13.3%
[3]
  Percent Effect: -3.85%
[4]
  Percent Effect: 6.83%
[5]
  Percent Effect: 1.33%
[6]
  Percent Effect: 16%
[7]
  Percent Effect: 18.4%
[8]
  Percent Effect: 4.74%
[9]
  Percent Effect: 12.8%
[10]
  Percent Effect: -6.18%

## Cc1cnn(CC2CN(CC(=O)N3CCc4ccccc43)CCO2)c1 (stereo not given)
[1]
  Percent Effect: -4.43%
[2]
  Percent Effect: 8%
[3]
  Percent Effect: 4.38%
[4]
  Percent Effect: -0.803%
[5]
  Percent Effect: 3.55%
[6]
  Percent Effect: 3.48%
[7]
  Percent Effect: 6.22%
[8]
  Percent Effect: 4.74%
[9]
  Percent Effect: -5.13%
[10]
  Percent Effect: -9.1%

## c1ccc(C(OCCNC2CCc3ncnn3C2)c2ccccc2)cc1 (stereo not given)
[1]
  Percent Effect: -5.97%
[2]
  Percent Effect: 10.4%
[3]
  Percent Effect: 5.43%
[4]
  Percent Effect: 5.41%
[5]
  Percent Effect: -4.3%
[6]
  Percent Effect: 0.526%
[7]
  Percent Effect: -3.8%
[8]
  Percent Effect: 0.98%
[9]
  Percent Effect: 18.8%
[10]
  Percent Effect: -13.3%
